Compound activity: PubChem, National Center for Advancing Translational Sciences (NCATS)
FLuc modulator = inhibits or activates purified firefly luciferase, miR-21 counter-screen. P08659. purified FLuc, Km substrates, luminescence inhibition. Potency, µM (series often up to 57.5 µM), for inactives: at the top dose activity change, negative = inhibition, actives largely listed as inhibitors. 6.9% of 360,000 active. AID 588342;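 note: plate controls were vehicle for no effect and reference inhibitor for full effect; nearly all actives have a fitted effect of over 55% in size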
Target sequence (P08659 whole entry, looked up): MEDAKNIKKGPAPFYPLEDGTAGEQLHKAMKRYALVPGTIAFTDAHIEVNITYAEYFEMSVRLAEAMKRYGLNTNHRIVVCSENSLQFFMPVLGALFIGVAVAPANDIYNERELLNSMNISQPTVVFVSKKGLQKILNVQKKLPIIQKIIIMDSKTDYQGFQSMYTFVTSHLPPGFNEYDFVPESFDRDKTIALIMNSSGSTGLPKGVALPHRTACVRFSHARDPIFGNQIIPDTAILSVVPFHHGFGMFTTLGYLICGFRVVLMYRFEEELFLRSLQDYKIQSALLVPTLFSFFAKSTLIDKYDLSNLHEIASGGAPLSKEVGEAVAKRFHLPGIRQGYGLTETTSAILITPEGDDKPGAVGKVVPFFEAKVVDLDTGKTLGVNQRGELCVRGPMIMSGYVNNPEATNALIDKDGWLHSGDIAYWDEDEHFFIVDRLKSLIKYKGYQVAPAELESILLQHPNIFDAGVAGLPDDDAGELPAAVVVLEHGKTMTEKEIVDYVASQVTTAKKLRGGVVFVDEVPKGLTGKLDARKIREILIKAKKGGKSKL
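Purified P. pyralis luciferase (10nM final) with 10uM D-luciferin and 10uM ATP (Km levels) in 50mM Tris acetate pH 7.5, 10mM Mg acetate, 0.01% Tween-20, 0.05% BSA; qHTS 6-point titration, ~60 µM downward; luminescence read.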
NPC1 prom act = NPC1 promoter activation. Huh7 NPC1 promoter luciferase reporter, 24 h. Potency, µM (titrated, usually from 9.22 µM), without a hit: at the top dose activation, actives largely listed as activators. 2.4% of 320,000 active. AID 485313; note: % of control where 0% means no effect; nearly all actives have a fitted effect of over 60% in size
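Huh7 reporter cells (NPC1 promoter driving luciferase) are dosed with compound for 24 h at 37 °C, 5% CO2; luciferase detection reagent is then added and luminescence measured after 10 min at ambient temperature.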
SMN2 splice up = increases expression of the SMN2 splice variant | HEK293 SMN2-luciferase splicing reporter, luminescence, 30-36 h | Potency, µM (series often up to 46.1 µM), inactives show top-dose activity change, positive = activation, most hits filed as activators | 2.8% of 210,000 active | AID 1458; note: % of control where 0% means no effect; nearly all actives have a fitted effect of over 55% in size
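qHTS luciferase splicing reporter: luminescence rises when SMN2 exon 7 is included in transfected HEK293 cells. Compound exposure lasted 30-36 h at 37C, with 4.5 mM final sodium butyrate as control, followed by a ONE-Glo read.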
Rab9 prom act = activates the Rab9 promoter | Huh7 Rab9 promoter-luciferase reporter, luminescence, 24 h | Potency, µM (series often up to 9.22 µM), without a hit: top-dose activation, negative = inhibition, actives largely listed as activators | 2.8% of 320,000 active | AID 485297; note: % of control where 0% means no effect; nearly all actives have a fitted effect of over 60% in size
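Huh7 cells stably carrying a Rab9 promoter-luciferase reporter, 1500 cells per well in OP-MEM I with 10% FBS, treated with compound 24 hours at 37C. Luciferase activity read by luminescence after 10 minutes with Amplite reagent.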
ELG1 genotoxic = induces genotoxicity in HEK293T cells with luciferase-tagged ELG1; HEK293T ELG1-luciferase reporter, luminescence, 16 h; Potency, µM (doses to about 46 µM), inactives show top-dose activity change, positive = activation, most hits filed as activators; 1.3% of 330,000 active; AID 504466; note: % of control where 0% means no effect; nearly all actives have a fitted effect of over 60% in size
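Cells (2,000/well) expressing the ELG1-luciferase fusion are dosed by pin tool and kept 16 hr at 37 °C, 5% CO2. Signal comes from ONE-Glo luciferase reagent after 30 min at room temperature.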
ELG1 DNA repair = inhibitors of ELG1-dependent DNA repair in HEK293T cells; HEK293T ELG1-luciferase reporter, luminescence, 16 h; DNA damage induced by 5-fluorouridine; Potency, µM (top dose mostly 46.1 µM), inactives show top-dose activity change, negative = inhibition, hits mostly inhibitors; 2.3% of 330,000 active; AID 504467; note: % is set by controls: 0 for no effect and ±100 for the full control effect; nearly all actives have a fitted effect of over 55% in size
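DMSO vehicle served as the neutral condition. Each well held 2,000 cells given 5-fluorouridine plus compound; after 16 hr at 37 °C/5% CO2, ONE-Glo was added and luciferase measured 30 min later.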
An asterisk follows results filed as active; [ ] = remark or other dose. Compounds with a hit are over-represented: about 9.4% of the library has one in this group of screens. Calls come from the whole dose curve; as a rule, active = well fitted curve in the direction sought with a large enough effect; inconclusive = small, poorly fitted or top-dose-only effect, or another doubt; inactive = no such curve, though single readings can be large; an effect the other way counts as inactive or inconclusive. Potency is the fitted concentration of half-maximal effect.

Results for COCCCn1c(SCC(=O)OC2CCCCC2)nnc1-c1ccco1 ?
FLuc modulator: 12µM*; NPC1 prom act: 1.4%; SMN2 splice up: -2.4%; Rab9 prom act: 3.3%; ELG1 genotoxic: -1.7%; ELG1 DNA repair: 23.5%

How did CCN1CCCC1CNC(=O)c1cn(C)c2ccc(S(=O)(=O)N3CCCCCC3)cc2c1=O (centres undefined) do in these assays?
FLuc modulator: 0.6%; NPC1 prom act: 1.3%; SMN2 splice up: -6.4%; Rab9 prom act: -4.5%; ELG1 genotoxic: 2.0%; ELG1 DNA repair: -4.4%

What do the screens show for `O=C(NNc1nc2cc3c(cc2s1)OCCO3)c1ccc(F)cc1`?
FLuc modulator: inconclusive; NPC1 prom act: 17.2%; SMN2 splice up: 23.9%; Rab9 prom act: 27.0%; ELG1 genotoxic: 5.6%; ELG1 DNA repair: inconclusive

What do the screens show for `COC(=O)c1c(C)nc(C)c(C(=O)OC)c1-c1cccs1`?
FLuc modulator: -1.0%; NPC1 prom act: -4.7%; Rab9 prom act: -16.8%; ELG1 genotoxic: -2.8%; ELG1 DNA repair: -2.9%

How did Cc1ccc(-c2cc(N)n(-c3ccc(C)cc3)n2)cc1 do in these assays?
FLuc modulator: 13.5µM*; NPC1 prom act: 2.51µM*; SMN2 splice up: inconclusive; Rab9 prom act: 3.55µM*; ELG1 genotoxic: inconclusive; ELG1 DNA repair: inconclusive

Results for CCN(c1ccccc1)S(=O)(=O)c1c(C)nc2scc(C)n2c1=O ?
FLuc modulator: -8.5%; SMN2 splice up: -11.1%

Results for CCOCCn1cnc2sc(C(=O)Nc3ccccc3C(=O)OC)c(C)c2c1=O ?
FLuc modulator: -3.9%

What do the screens show for `Cc1ccc([N+](=O)[O-])cc1N=Nc1c(-c2ccc([N+](=O)[O-])cc2)[nH]n(C(N)=S)c1=O`?
FLuc modulator: -4.0%; NPC1 prom act: -22.7%; SMN2 splice up: -70.7%; Rab9 prom act: -38.9%; ELG1 genotoxic: -20.3%; ELG1 DNA repair: inconclusive

What do the screens show for `Cc1ccc(C)c(Cn2nnc3c(=O)[nH]c(C4CCN(C(=O)c5cccs5)CC4)nc32)c1`?
FLuc modulator: -1.2%; NPC1 prom act: -1.0%; SMN2 splice up: 18.5%; Rab9 prom act: -3.5%; ELG1 genotoxic: -4.0%; ELG1 DNA repair: inconclusive

Results for Cc1ccccc1OCc1nnc2c3cnn(C)c3ncn12 ?
FLuc modulator: 21.3µM*; NPC1 prom act: 3.16µM*; SMN2 splice up: 19.4%; Rab9 prom act: 3.98µM*; ELG1 genotoxic: inconclusive; ELG1 DNA repair: inconclusive

What do the screens show for `COc1ccc(N(Cc2ccccc2)S(=O)(=O)c2cccc(C(=O)NC3=NCCS3)c2)cc1`?
FLuc modulator: 3.6%; NPC1 prom act: 4.3%; SMN2 splice up: -2.3%; Rab9 prom act: -5.2%; ELG1 genotoxic: -3.0%; ELG1 DNA repair: -20.5%

What do the screens show for `CC(C)Cn1c(/C=N/Nc2nc3ccccc3[nH]2)nc2ccccc21`?
FLuc modulator: inconclusive; NPC1 prom act: -21.0%; SMN2 splice up: -71.9%; Rab9 prom act: -31.6%; ELG1 genotoxic: inconclusive; ELG1 DNA repair: 17.0%

How did O=C(Nc1cccnc1)c1cc(-c2ccc3c(c2)OCO3)on1 do in these assays?
FLuc modulator: 0.477µM*; NPC1 prom act: 4.5%; SMN2 splice up: -10.7%; Rab9 prom act: 5.5%; ELG1 genotoxic: inconclusive; ELG1 DNA repair: inconclusive

How did O=c1cc(-c2ccc(C3CCCCC3)cc2)[nH][nH]1 do in these assays?
FLuc modulator: 10.7µM*; NPC1 prom act: 3.8%; SMN2 splice up: 8.9%; Rab9 prom act: 1.1%; ELG1 genotoxic: 16.6%; ELG1 DNA repair: 26.6%

What do the screens show for `CCOc1ccc(/C=N/NC(=O)c2cc3c(OC)cc(OC)cc3[nH]2)cc1OC`?
FLuc modulator: 15.1µM*; NPC1 prom act: -2.3%; Rab9 prom act: -2.2%; ELG1 genotoxic: -8.7%; ELG1 DNA repair: 23.1µM*

What do the screens show for `c1ccc(-c2cccc(-c3ccccc3)n2)cc1`?
FLuc modulator: 12µM*; NPC1 prom act: 22.7%; Rab9 prom act: inconclusive; ELG1 genotoxic: 5.5%; ELG1 DNA repair: inconclusive

Results for C=CCn1c(=S)[nH]c2scc(-c3cccs3)c2c1=O ?
FLuc modulator: 13.5µM*; NPC1 prom act: -3.1%; SMN2 splice up: -78.8%; Rab9 prom act: 0.6%; ELG1 genotoxic: -20.6%; ELG1 DNA repair: inconclusive

Results for CCOc1ccccc1NC(=O)N(Cc1ccc(C)o1)C1CCN(C(C)=O)CC1 ?
FLuc modulator: 1.0%

Results for O=C(N/N=C/c1ccccn1)c1c[nH]c2ccccc12 ?
FLuc modulator: 8.49µM*; NPC1 prom act: 2µM*; Rab9 prom act: 2.82µM*; ELG1 genotoxic: inconclusive; ELG1 DNA repair: inconclusive

Results for Cc1ccc(NC(=O)C2CCCN2S(=O)(=O)c2cccc3cccnc23)cc1C (centres undefined) ?
FLuc modulator: -9.9%; SMN2 splice up: -6.6%

Results for Cc1ccc(C(=O)O/N=C(\N)c2ccccn2)cc1 ?
FLuc modulator: 0.0239µM*; NPC1 prom act: 0.501µM*; Rab9 prom act: 1.12µM*; ELG1 genotoxic: inconclusive; ELG1 DNA repair: inconclusive

How did Cc1ccc2oc(-c3ccc(Cl)c(NC(=O)c4ccc(-c5ccccc5[N+](=O)[O-])o4)c3)nc2c1 do in these assays?
FLuc modulator: inconclusive; SMN2 splice up: -9.5%

What do the screens show for `Cc1cnc(NC(=O)c2cc3ccccc3o2)s1`?
FLuc modulator: 0.536µM*; NPC1 prom act: 1.41µM*; SMN2 splice up: 2.24µM*; Rab9 prom act: inconclusive; ELG1 genotoxic: inconclusive; ELG1 DNA repair: inconclusive

Results for CCc1ccc(-n2nnc(-c3nc(-c4ccc(C)cc4)no3)c2N)cc1 ?
FLuc modulator: -8.9%

Results for O=C(NC(=S)N1CCCc2ccccc21)c1ccccc1 ?
FLuc modulator: inconclusive; NPC1 prom act: -5.4%; SMN2 splice up: -13.1%; Rab9 prom act: 2.2%; ELG1 genotoxic: 15.8%; ELG1 DNA repair: inconclusive

What do the screens show for `CCS(=O)(=O)c1ccc2oc(Nc3ccc(C(C)(C)C)cc3)nc2c1`?
FLuc modulator: -15.4%; NPC1 prom act: -7.6%; SMN2 splice up: -18.3%; Rab9 prom act: 2.3%; ELG1 genotoxic: -4.8%; ELG1 DNA repair: -2.3%

How did C/C(=N\NC(=O)c1ccn(C)n1)c1cccc(NC(=O)c2ccc(C)s2)c1 do in these assays?
FLuc modulator: 3.01µM*; NPC1 prom act: inconclusive; SMN2 splice up: inconclusive; Rab9 prom act: 29.6%; ELG1 genotoxic: 8.1%; ELG1 DNA repair: inconclusive

How did Cc1cccc(C)c1NC(=O)c1oc2c(c1C)-c1nn(Cc3ccccc3)cc1CC2 do in these assays?
FLuc modulator: 3.1%

How did N#C/C(=C\c1ccc(N2CCOCC2)o1)c1nc2ccccc2[nH]1 do in these assays?
FLuc modulator: 0.426µM*; NPC1 prom act: 0.708µM*; SMN2 splice up: 0.562µM*; Rab9 prom act: 0.501µM*; ELG1 genotoxic: inconclusive; ELG1 DNA repair: inconclusive

How did Cn1c(=O)c(C(=O)COC(=O)c2cc(-c3ccccc3)nc3ccccc23)c(N)n(Cc2ccccc2)c1=O do in these assays?
FLuc modulator: -6.7%; NPC1 prom act: -11.6%; SMN2 splice up: -8.9%; Rab9 prom act: -9.0%; ELG1 genotoxic: -0.2%; ELG1 DNA repair: inconclusive
